In the library only some 18% were active in any assay of this set; here they are far more common.
TGFb inhibitor: blocks TGF-b signaling; Potency, µM (top dose mostly 46.1 µM), for inactives: at the highest dose activity, negative = inhibition, most hits filed as inhibitors; HepG2 CAGA-GFP TGF-b/SMAD3 reporter, GFP fluorescence, 18 h; TGF-beta stimulated, 500 pg/mL final; 1.2% of 410,000 active; AID 588855; further: potency means the concentration at half of the fitted maximal effect; on the % scale 0 is the no-effect control and ±100 the full control effect; nearly all actives have a fitted effect of over 65% in size
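Per well, imaged GFP fluorescence of HEPG2 CAGA-GFP cells gives the signal; cells get compound, then TGF-beta (500 pg/mL final), 18 h at 37 degrees C; %Activity versus -TGF-beta and +DMSO controls.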
HepG2 tox: HepG2 cytotoxicity, counter-screen for TGF-b inhibitors | HepG2 CAGA-GFP viability, ATP luminescence, 18 h | Potency, µM (titrated, usually from 46.1 µM), for the others: top-dose activity change, negative = cytotoxicity, most hits filed as cytotoxic | 0.76% of 410,000 active | AID 588856; further: potency means the concentration at half of the fitted maximal effect
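CellTiter-Glo luminescence gave cytotoxicity after 18 hours at 37 degrees C. The cells were HepG2 CAGA-GFP in 1% FBS DMEM, stimulated with 500 pg/mL TGF-beta after compound addition. %Activity was normalised to no-cell wells (complete cell-killing) and DMSO (no toxicity), and curves were fitted and classified.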
IL1B secr inh: inflammasome signaling inhibition, IL-1 beta readout. THP-1 LPS/ATP IL-1B secretion, AlphaLISA, 16 h; stronger effect = lower value. activity change, % at 57.5 µM. 4.7% of 360,000 active; in the data active means activity change below about -50%; inconclusive means mostly about -30% to -49%; further: on the % scale 0 is the no-effect control and ±100 the full control effect
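Secreted IL-1B measured by AlphaLISA bead assay after 16 h compound exposure of THP-1 cells; compounds (final up to 57.5 uM) added 1 h before LPS (250 ng/mL) and ATP (1.25 mM) stimulation; lower signal means less secretion.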
TDP1 cell CPT: DT40-hTDP1 cell growth loss with CPT | chicken DT40 Tdp1-/-;hTDP1 cells + 20 nM CPT, ATP luminescence, 48 h | Potency, µM (titrated, usually from 46.2 µM), for the others: at the highest dose activity change, negative = growth inhibition, most hits filed as inhibitors | 12% of 420,000 active; further: potency means the concentration at half of the fitted maximal effect; on the % scale 0 is the no-effect control and ±100 the full control effect; nearly all actives have a fitted effect of over 55% in size
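Chicken DT40 Tdp1-/- cells complemented with human TDP1, 400 cells/well, exposed to compounds plus 20 nM camptothecin for at least 48 h at 37 C; viability read as ATP content by CellTiter-Glo luminescence.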
DT40 TDP1 no CPT: qHTS for Inhibitors of human tyrosyl-DNA phosphodiesterase 1 (TDP1): qHTS in cells in absence of CPT; DT40 Tdp1-/- hTDP1 cells, no CPT, ATP luminescence, 48 h; Potency, µM (highest dose often 46.2 µM), for the others: at the top dose activity change, negative = growth inhibition, actives largely listed as inhibitors; 15% of 420,000 active; AID 686978, 2013; further: potency means the concentration at half of the fitted maximal effect; on the % scale 0 is the no-effect control and ±100 the full control effect; nearly all actives have a fitted effect of over 55% in size
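Cells were dispensed at 400 per well, compounds added by pin tool, plates incubated ≥48 hr at 37 °C, then CellTiter-Glo added for 30 min at room temperature before luminescence reading. Line: DT40 Tdp1-/- complemented with hTDP1; camptothecin omitted.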
TDP1 inh: TDP1 (human) enzyme inhibition; Potency, µM (doses to about 130 µM), inactives show at the top dose activity change, negative = inhibition, most hits filed as inhibitors; 0.28% of 350,000 active; recombinant TDP1, AlphaScreen DNA substrate cleavage; Q9NUW8; AID 485290; further: potency means the concentration at half of the fitted maximal effect; on the % scale 0 is the no-effect control and ±100 the full control effect; nearly all actives have a fitted effect of over 40% in size
Target sequence (Q9NUW8 whole entry, looked up): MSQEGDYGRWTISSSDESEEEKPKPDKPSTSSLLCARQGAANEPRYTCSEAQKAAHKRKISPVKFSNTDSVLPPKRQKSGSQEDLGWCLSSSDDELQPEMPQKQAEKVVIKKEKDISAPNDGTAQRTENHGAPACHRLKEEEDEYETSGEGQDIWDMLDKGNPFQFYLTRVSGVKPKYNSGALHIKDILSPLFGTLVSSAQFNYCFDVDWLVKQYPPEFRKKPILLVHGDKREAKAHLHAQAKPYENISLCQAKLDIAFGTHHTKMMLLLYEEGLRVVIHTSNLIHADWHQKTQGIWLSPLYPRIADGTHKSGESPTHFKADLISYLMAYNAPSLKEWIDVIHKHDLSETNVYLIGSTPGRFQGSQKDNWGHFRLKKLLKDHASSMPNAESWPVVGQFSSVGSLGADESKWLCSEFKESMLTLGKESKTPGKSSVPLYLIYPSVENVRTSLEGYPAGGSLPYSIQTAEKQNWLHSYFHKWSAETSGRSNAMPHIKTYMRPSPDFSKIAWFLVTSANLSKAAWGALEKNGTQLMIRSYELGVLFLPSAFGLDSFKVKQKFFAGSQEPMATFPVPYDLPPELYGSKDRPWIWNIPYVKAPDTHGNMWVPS
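AlphaScreen read-out: signal falls as enzyme removes the 3' tyrosine-FITC from a 5'-biotinylated DNA oligo (15 nM, 5 min, RT). Enzyme was E. coli-made recombinant Tdp1 at 1 nM, exposed to compound for 15 min beforehand; beads 10 ug/ml, 10 min.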
* hit, by the source's call; ? = inconclusive; . = no result shown; [ ] = dose if it differs, or a comment. Unless noted, the call rests on the fitted dose curve; in most records, active means well fitted curve in the direction sought with a large enough effect; inconclusive means small, poorly fitted or top-dose-only effect, or another doubt; inactive means no such curve, though single readings can be large; an effect the other way counts as inactive or inconclusive.

SMILES	TGFb inhibitor	HepG2 tox	IL1B secr inh	TDP1 cell CPT	DT40 TDP1 no CPT	TDP1 inh
COC(=O)[C@]1(Cc2ccccc2)N[C@H](c2ccc(-c3ccc(F)cc3)cc2)[C@@H]2C(=O)N(C)C(=O)[C@@H]21	10.7%	-9.6%	?	18.4µM*	16.4µM*	0.2%
CC(C)c1ccc(Nc2n[nH]c(=S)s2)cc1	3.2%	-1.8%	55.2	-22.5%	-29.3%	.
O=C(NNC(=S)NC(=O)c1ccccc1[N+](=O)[O-])c1ccccc1O	5.5%	-4.5%	24.7	?	18.4µM*	9.0%
CCn1c(=O)n(CC(=O)NCC2CCCO2)c(=O)c2c3c(sc21)COC(C)(C)C3 (configuration not stated)	3.9%	4.9%	4.1	4.2%	7.0%	2.8%
CC1(C(=O)NS(=O)(=O)Cc2ccccc2C(F)(F)F)CCN1C(=O)c1cccc(F)c1 (configuration not stated)	0.4%	-1.5%	27.8	4.8%	0.0%	.
Cc1oc(-c2ccc(C(=O)NCc3ccccc3Cl)cc2)nc1CN1CCc2ccccc21	-11.9%	-16.3%	.	.	.	4.1%
COC(=O)/C=C1/SC(=NC(=O)c2ccccc2)NC1=O	2.6%	-2.5%	-3.3	?	20.6µM*	-2.7%
Cc1ccccc1C1(CC(=O)N2CC3(C)CC2CC(C)(C)C3)CC(=O)N(Cc2cccnc2)C1=O (configuration not stated)	.	.	.	-13.6%[9.04 µM]	20.6µM*	.
COc1ccccc1NC(=S)N(Cc1ccco1)Cc1cc2cc(C)cc(C)c2[nH]c1=O	-21.1%	-11.4%	20.2	10.3µM*	10.3µM*	4.1%
O=C(NN=Cc1ccccc1Cl)c1cccc2ccccc12	-7.4%	-15.2%	16.3	-0.2%	?	.
COc1cc(Cl)ccc1NC(=S)N(CCCN1CCOCC1)Cc1cn(C)c2ccccc12	-8.3%	3.1%	?	16.4µM*	20.6µM*	7.9%
COc1ccc(C(CNC(=O)c2cc3ccccc3o2)N2CCCC2)cc1 (configuration not stated)	6.3%	-7.1%	-2.2	?	?	1.2%
Cn1cnc([N+](=O)[O-])c1Cl	9.2%	-3.1%	-94.8*	?	?	.
COc1ccccc1N1CCN(C(=O)Cn2nnc(-c3ccncc3)n2)CC1	-27.5%	10.8%	19.0	-12.5%	-11.3%	1.9%
O=C(NCCN1CCN(c2cccc(Cl)c2)CC1)c1cccn2c(=O)c3ccccc3nc12	-1.4%	12.9%	14.7	-2.4%	1.1%	.
Cc1ccc(S(=O)(=O)N2CCOCC2)cc1NC(=O)CSc1ccc(Cl)cc1	2.3%	1.7%	-8.6	?	?	.
COc1ccc(CNC(=O)Cn2cnc3c(NCc4ccccc4)ncnc32)cc1	-9.4%	-5.2%	64.8	10.3µM*	5.8µM*	0.6%[56.1 µM]
COc1ccc(N2C(=O)N3[C@H](c4cccc(C)c4)[C@@H]4C(=O)N(Cc5ccccc5)C(=O)[C@@H]4[C@]3(Cc3ccccc3)C2=O)cc1	5.8%	-0.2%	2.7	11.6µM*	13µM*	.
CCc1nc(N2CCN(C(=S)NCCCOC)CC2)c2c3c(sc2n1)CCCC3	?	-33.6%	?	16.4µM*	16.4µM*	.
Cn1c(=O)[nH]c(=O)c2c1nc(N1CCOCC1)n2CC(O)COc1ccc2ccccc2c1 (configuration not stated)	-1.4%	-1.0%	19.4	-26.2%	?	0.0%
COc1cccc(CN2CCC(Oc3ccc(C(=O)NCc4ccccn4)cc3)CC2)c1O	2.4%	-12.9%	-14.7	-15.0%	-23.7%	.
